The structures appear in SMILES notation. Calls of active or inactive are those of the source.

The nature of experiment [1]: small molecules captured by biotinylated probe aFSTL3 – biochemical, small-molecule microarray, fluorescence 635/667, stem cell growth factor project, primary screen (AID 1064).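 Further: measures binding of the biotinylated anti-FSTL3 antibody to printed compounds.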 Conditions: higher = more signal.
The nature of experiment [2]: binders from COS7 lysate, DM2A8 probe, primary screen, torsin A project, cell lysate, small-molecule microarray, fluorescence 635/667 (AID 1065). Conditions: higher = more signal, COS7 lysate expressing mutant human TOR1A.
Experiment [3] is described as follows: small molecules captured by biotinylated probe aFGF2 – biochemical, small-molecule microarray, fluorescence 635/667, stem cell growth factor project, primary screen (AID 1067).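 Further: measures binding of biotinylated aFGF2 protein to printed compounds on slides; z-score merges feature fluorescence and signal-to-noise across triplicate slides.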 The conditions noted are these: higher = more signal.
A short description of experiment [4]: small molecules captured by biotinylated probe aFGF10 – biochemical, small-molecule microarray, fluorescence 635/667, stem cell growth factor project, primary screen (AID 1071).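 Further: score merges 667 nm spot intensity and signal to noise from triplicate slides.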 The conditions noted are these: higher = more signal.
For experiment [5], the target named is Neurogenic locus notch homolog protein 2 (Homo sapiens) (UniProt Q04721). The experiment in a line: small molecules binding Notch2 protein – biochemical, small-molecule microarray, 635 nm fluorescence, stem cell growth factors, primary screen (AID 1073). Conditions: higher = more signal.
Experiment [6] addresses Pro-neuregulin-1, membrane-bound isoform (Homo sapiens) (UniProt Q02297). The experiment in a line: small molecules binding neuregulin-1 protein – biochemical, small-molecule microarray, fluorescence 635/667, psychiatric disease protein project, primary screen (AID 1075).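 Further: score combines 667 nm spot fluorescence with signal to noise.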 Conditions: NRG1 binding, 635 nm fluorescence, higher = more signal.
The test system of experiment [7] is Neuregulin-1 EGF-like domain. Put plainly: small molecules binding NRG1 EGF domain – biochemical, small-molecule microarray, 635 nm fluorescence, primary screen (AID 1081).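 Further: binding of the protein to compounds printed on small-molecule microarray slides.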 The conditions noted are these: higher = more signal.
A short description of experiment [8]: FRG1 expression reporter modulators in myotubes – cell-based, C2C12 myotubes, firefly/Renilla luciferase, luminescence, FRG1 inhibition for FSHD, primary screen (AID 1084). Conditions: FRG1 promoter luciferase, higher = more signal, called active from +8 up or from −8 down.
Experiment [9] can be described thus: small molecules captured by biotinylated probe aFST – biochemical, small-molecule microarray, fluorescence 635/667, stem cell growth factor project, primary screen (AID 1086).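 Further: score merges 667 nm fluorescence with signal-to-noise of each printed compound spot.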 Conditions: higher = more signal.
Experiment [10] in a line: binders of probe aHhip on microarray, primary screen, stem cell growth factor project, biochemical, small-molecule microarray, fluorescence 635/667 (AID 1087).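 Further: score merges spot fluorescence at 667nm with spot signal to noise ratio.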 The conditions noted are these: higher = more signal.
Experiment [11] deals with PRMT1 (protein arginine N-methyltransferase 1). The experiment in a line: small molecules binding arginine methyltransferase PRMT1 – biochemical, small-molecule microarray, 635 nm fluorescence, primary screen (AID 1088).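 Further: binding of Prmt1 protein to compounds spotted on small-molecule microarray slides.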 Conditions: higher = more signal.
Experiment [12] is described as follows: growth effects on S. cerevisiae YJM789 – YJM789 clinical isolate, OD600, 24 h, basal, primary screen (AID 1089).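 Further: growth of clinical yeast isolate S. cerevisiae YJM 789 seeded 1000 cells per well; test concentration not given here.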 Conditions: higher = more signal, called active from +8 up or from −8 down.
Experiment [13] can be described thus: S. pombe growth modifiers, basal conditions – strain 972, OD600, 24 h, no modulator, primary screen (AID 1090).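 Further: basal condition with compound alone and no growth modifier present; test concentration not given here.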 The conditions noted are these: S. pombe 972 growth, higher = more signal, called active from +8 up or from −8 down.
The nature of experiment [14]: budding yeast growth modifiers under rapamycin – strain BY4716, OD600, 96 h, primary screen (AID 1091). Further: test concentration not given here. The conditions noted are these: S. cerevisiae BY4716 + rapamycin, higher = more signal, called active from +8 up or from −8 down.
The target in experiment [15] is Torsin-1A-interacting protein 2 (Homo sapiens) (UniProt Q8NFQ8). The experiment in a line: small molecules binding lysate-expressed LULL1 – cell lysate, human LULL1 lysate, 635/667 nm fluorescence, primary screen (AID 1092).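 Further: probe is lysate of COS7 cells overexpressing human LULL1; score merges per-feature 667 nm fluorescence with signal-to-noise.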 Conditions: small-molecule microarray, hLULL1 lysate binding, 635 nm fluorescence; higher = more signal.
Torsin-1A-interacting protein 2 (Homo sapiens), sequence (Q8NFQ8 whole entry, looked up): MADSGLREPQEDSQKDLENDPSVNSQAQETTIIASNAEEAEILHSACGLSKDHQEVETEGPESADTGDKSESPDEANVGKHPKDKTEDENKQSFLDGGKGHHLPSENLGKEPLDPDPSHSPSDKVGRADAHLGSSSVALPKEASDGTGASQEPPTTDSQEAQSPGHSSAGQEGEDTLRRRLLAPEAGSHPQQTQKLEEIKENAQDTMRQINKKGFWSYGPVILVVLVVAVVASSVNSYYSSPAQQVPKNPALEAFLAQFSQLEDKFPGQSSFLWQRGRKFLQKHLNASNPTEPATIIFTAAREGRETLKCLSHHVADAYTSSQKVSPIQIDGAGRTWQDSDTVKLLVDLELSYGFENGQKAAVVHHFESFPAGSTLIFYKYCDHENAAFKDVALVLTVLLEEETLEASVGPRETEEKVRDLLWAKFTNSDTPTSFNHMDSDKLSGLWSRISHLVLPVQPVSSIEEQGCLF
Experiment [16] can be described thus: optical density change of DRC41 E. coli – strain DRC41, OD650, 24 h, E. coli filamentation project, primary screen (AID 1093).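 Further: MC1000 strain lacking acrAB efflux and sulA so SOS filamentation is blocked; test concentration not given here.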 The conditions noted are these: E. coli DRC41 growth, higher = more signal, called active from +8 up or from −8 down.
Experiment [17] is described as follows: probe aLefty2 binding to arrayed compounds – biochemical, biotinylated probe, 635/667 nm fluorescence, primary screen (AID 1094).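 Further: score merges spot fluorescence near 667 nm with spot signal-to-noise ratio.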 Conditions: small-molecule microarray, higher = more signal.
In experiment [18] the test system is Noggin (protein binding on small-molecule microarray). The experiment in a line: small molecules binding Noggin protein – biochemical, 635/667 nm fluorescence, primary screen (AID 1095).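 Further: score merges 667 nm feature fluorescence with signal to noise over triplicate slides.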 Conditions: 635 nm fluorescence, higher = more signal.
For experiment [19], the target named is Neurogenic locus notch homolog protein 3 (Homo sapiens) (UniProt Q9UM47). Put plainly: small molecules binding NOTCH3 protein – biochemical, 635/667 nm fluorescence, primary screen (AID 1096). The conditions noted are these: small-molecule microarray, 635 nm fluorescence, higher = more signal.
Neurogenic locus notch homolog protein 3 (Homo sapiens), sequence (Q9UM47 whole entry, looked up): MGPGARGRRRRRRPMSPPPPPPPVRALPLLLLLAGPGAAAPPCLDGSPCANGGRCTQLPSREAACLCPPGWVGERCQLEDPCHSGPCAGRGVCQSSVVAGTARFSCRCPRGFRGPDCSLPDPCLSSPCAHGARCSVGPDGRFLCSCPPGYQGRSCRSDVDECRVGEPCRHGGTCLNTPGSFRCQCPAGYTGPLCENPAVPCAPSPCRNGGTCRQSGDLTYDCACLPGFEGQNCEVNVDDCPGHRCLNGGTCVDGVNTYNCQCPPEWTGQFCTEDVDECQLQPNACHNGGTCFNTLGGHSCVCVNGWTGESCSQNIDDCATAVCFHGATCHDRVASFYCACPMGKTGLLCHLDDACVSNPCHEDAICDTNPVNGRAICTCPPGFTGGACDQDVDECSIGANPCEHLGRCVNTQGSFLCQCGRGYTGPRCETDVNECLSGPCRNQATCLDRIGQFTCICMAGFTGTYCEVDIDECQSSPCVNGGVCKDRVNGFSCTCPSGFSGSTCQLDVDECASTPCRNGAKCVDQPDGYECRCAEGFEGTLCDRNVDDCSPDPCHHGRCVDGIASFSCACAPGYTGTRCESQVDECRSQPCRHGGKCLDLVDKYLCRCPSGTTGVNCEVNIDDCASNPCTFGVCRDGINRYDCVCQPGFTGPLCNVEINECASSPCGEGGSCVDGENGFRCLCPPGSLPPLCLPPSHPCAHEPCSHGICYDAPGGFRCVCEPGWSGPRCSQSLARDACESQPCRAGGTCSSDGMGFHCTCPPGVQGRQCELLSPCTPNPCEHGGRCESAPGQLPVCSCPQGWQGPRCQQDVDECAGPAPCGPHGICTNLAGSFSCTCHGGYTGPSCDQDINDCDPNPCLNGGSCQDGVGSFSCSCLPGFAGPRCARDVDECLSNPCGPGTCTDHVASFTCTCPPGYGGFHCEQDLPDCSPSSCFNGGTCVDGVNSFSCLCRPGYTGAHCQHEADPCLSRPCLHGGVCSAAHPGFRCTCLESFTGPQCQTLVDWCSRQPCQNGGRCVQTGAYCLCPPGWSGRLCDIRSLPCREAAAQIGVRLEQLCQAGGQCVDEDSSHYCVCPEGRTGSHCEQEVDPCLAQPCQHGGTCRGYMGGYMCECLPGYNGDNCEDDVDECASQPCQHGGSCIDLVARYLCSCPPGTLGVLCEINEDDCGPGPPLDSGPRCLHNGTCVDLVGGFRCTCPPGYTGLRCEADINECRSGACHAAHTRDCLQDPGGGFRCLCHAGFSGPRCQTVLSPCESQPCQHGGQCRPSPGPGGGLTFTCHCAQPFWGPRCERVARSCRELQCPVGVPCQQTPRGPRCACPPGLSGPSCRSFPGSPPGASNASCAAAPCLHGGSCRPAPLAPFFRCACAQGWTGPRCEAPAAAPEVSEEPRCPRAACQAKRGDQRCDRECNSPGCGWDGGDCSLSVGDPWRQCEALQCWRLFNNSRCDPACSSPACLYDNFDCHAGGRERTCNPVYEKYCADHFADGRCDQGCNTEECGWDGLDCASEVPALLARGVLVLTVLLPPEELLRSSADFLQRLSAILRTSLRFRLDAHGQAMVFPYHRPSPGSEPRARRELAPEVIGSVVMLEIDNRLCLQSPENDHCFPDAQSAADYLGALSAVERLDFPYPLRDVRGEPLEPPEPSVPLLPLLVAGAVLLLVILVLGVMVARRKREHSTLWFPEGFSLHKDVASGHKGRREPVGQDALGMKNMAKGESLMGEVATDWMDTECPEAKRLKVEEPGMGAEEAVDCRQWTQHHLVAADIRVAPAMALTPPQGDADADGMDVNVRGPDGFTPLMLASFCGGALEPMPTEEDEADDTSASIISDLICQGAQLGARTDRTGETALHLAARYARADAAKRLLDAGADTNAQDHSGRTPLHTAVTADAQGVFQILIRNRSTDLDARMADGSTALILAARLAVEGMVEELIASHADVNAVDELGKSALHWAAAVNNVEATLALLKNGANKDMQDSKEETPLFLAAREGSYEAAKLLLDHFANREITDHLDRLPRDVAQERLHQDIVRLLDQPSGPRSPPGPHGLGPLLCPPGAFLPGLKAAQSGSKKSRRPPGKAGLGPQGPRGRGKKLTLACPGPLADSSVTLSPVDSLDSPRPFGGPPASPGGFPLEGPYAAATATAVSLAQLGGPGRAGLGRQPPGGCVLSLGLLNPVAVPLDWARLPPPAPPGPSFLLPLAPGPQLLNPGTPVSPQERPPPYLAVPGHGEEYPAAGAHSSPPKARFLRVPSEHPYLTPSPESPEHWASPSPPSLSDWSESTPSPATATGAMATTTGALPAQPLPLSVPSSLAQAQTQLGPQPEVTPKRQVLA
Experiment [20] in a line: probe aEGFR binding to arrayed compounds – biochemical, biotinylated probe, 635/667 nm fluorescence, primary screen (AID 1097).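 Further: probe is a biotinylated anti-EGFR antibody binding compounds printed on slides; score combines fluorescence near 667 nm and signal to noise of each spot.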 The conditions noted are these: small-molecule microarray, higher = more signal.

Pro-neuregulin-1, membrane-bound isoform (Homo sapiens), sequence (Q02297 whole entry, looked up, the tested form may be a part, canonical isoform): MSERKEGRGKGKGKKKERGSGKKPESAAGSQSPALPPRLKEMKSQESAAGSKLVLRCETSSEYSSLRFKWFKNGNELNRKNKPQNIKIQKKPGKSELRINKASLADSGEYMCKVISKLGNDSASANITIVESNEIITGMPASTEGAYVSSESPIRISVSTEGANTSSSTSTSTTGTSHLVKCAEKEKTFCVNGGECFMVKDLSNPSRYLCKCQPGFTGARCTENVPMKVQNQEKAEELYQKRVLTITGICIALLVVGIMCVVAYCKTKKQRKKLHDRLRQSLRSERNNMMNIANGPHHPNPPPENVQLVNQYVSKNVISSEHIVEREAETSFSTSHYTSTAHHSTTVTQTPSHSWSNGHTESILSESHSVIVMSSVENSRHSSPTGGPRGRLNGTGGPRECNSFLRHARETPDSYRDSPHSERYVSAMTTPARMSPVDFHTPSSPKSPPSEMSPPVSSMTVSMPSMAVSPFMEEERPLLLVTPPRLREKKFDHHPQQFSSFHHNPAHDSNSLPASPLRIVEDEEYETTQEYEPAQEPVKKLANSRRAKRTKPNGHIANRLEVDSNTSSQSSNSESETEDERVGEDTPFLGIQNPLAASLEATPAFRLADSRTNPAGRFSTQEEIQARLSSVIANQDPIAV

Consider `CC(C)c1ccc(NN2C(C(O)c3ccc(B(O)O)cc3)C=CC3C(=O)N(c4ccccc4)C(=O)C32)cc1` (stereo not given), for which the composite z-score is 0.842 in experiment [1]; 0.0275 in experiment [2]; 0.185 in experiment [3]; 1.13 in experiment [4]; 1.63 in experiment [5]; 1.19 in experiment [6]. Moreover, the composite z-score in experiment [7] came out at 1.15; in experiment [9], 1.67; in [10] it was 0.0722; in [11] it was 0.815; in [15], 2.99; in experiment [17], 0.413. Besides, the figures for the composite z-score in experiment [18], in experiment [19] and in experiment [20] were -0.266, 1.11 and -0.0179, respectively. Further, the z-score in experiment [8] is 0.87 (inactive); in experiment [12], 0.0686 (inactive); in experiment [13] it was -4.4 (inactive); in experiment [14] it was 0.617 (inactive); in experiment [16] it was -0.41 (inactive).

On to `CC(=O)NCCCC[C@@H]1NC(=O)[C@@H]2C[C@H](C(=O)NCCCCCNC(=O)CS)[C@H](c3cccc(OCCO)c3)N2C1=O`, for which the composite z-score in experiment [1] is -0.525; in [2] it was -0.047; in experiment [3], -0.211; in [4], 0.37; in experiment [5], 0.121; in experiment [6] it was -0.122. Besides, the composite z-score in experiment [7] is 0.709; in experiment [9], -0.195; in experiment [10], -0.212; in [11], 1.18; in experiment [15], -0.0484; in experiment [17], -0.141. The composite z-score in experiment [18] is 1.55; in [19], 0.486; in experiment [20] it was -0.0808. The z-score in experiment [8] was 0.618 (inactive); in [12], -3.39 (inactive); in experiment [13], -0.0277 (inactive); in experiment [14], -2.5 (inactive); in experiment [16] it was 1.16 (inactive).

Consider `CCCCC(CC)C(O)C1C=CC2C(=O)N(Cc3ccccc3)C(=O)C2N1n1cnnc1` (stereo not given), for which the composite z-score in [1] is 0.168; in experiment [2], -0.367; in experiment [3], -0.0305; in [4] it was 0.175; in [5], 0.0048; in experiment [6], -0.343. The composite z-score was 1.1 in [7]; 0.246 in experiment [9]; -0.199 in experiment [10]; 0.249 in [11]; 0.77 in experiment [15]; -0.0238 in [17]. Also, the composite z-score is -0.0141 in experiment [18], -0.22 in experiment [19] and -0.0253 in [20]. Also, the z-score in experiment [8] was -0.302 (inactive); in experiment [12], -0.279 (inactive); in [13], -0.359 (inactive); in experiment [14] it was -0.435 (inactive); in [16], -1.05 (inactive).

For `CN1C(=O)C2C=CC(C(O)C3CC=CCC3)N(N(c3ccccc3)c3ccccc3)C2C1=O` (stereo not given), the composite z-score is 0.677 in experiment [1]; -0.0811 in experiment [2]; 0.0247 in experiment [3]; -0.0455 in experiment [4]; 0.172 in experiment [5]; -0.282 in experiment [6]. The composite z-score in [7] is 0.33; in [9], 0.408; in experiment [10] it was -0.137; in experiment [11], -1.73; in experiment [15], -0.0863; in experiment [17], 0.639. In addition, the composite z-score in experiment [18] was -0.264; in [19] it was 0.0898; in experiment [20], -0.0823. In addition, the z-score in [8] is -0.654 (inactive); in experiment [12], 0.607 (inactive); in [13], 1.7 (inactive); in [14] it was 1.01 (inactive); in experiment [16], -0.843 (inactive).

Take `O=C1c2ccccc2[C@](Cc2ccccc2I)(C(=O)NCC(F)(F)F)[C@H](c2ccc(CO)cc2)N1Cc1ccccc1Cl`: the composite z-score is -0.266 in experiment [1]; 0.0347 in experiment [2]; 0.0069 in experiment [3]; 0.106 in experiment [4]; 0.95 in experiment [5]; 1.74 in experiment [6]. Also, the composite z-score in experiment [7] was 1.28; in experiment [9] it was 0.748; in experiment [10], 0.0373; in experiment [11], 1.53; in experiment [15] it was 3; in experiment [17], -0.0283. The values for the composite z-score in experiment [18], in [19] and in experiment [20] were 0.496, 0.958 and -0.0409, respectively. The z-score was -1.05 (inactive) in experiment [8]; -0.893 (inactive) in [12]; -1.09 (inactive) in experiment [13]; -1.29 (inactive) in experiment [14]; -0.267 (inactive) in [16].

The record behind these values is PubChem BioAssay.
